These results are taken from PubChem BioAssay (Tox21).

Results filed as inconclusive are left out. Entries that show only a call come without a potency. Unmarked numbers belong to inactive results. Active and inactive are the calls of the source. Calls come from the whole dose curve; as a rule, active = well fitted inhibition curve with a large enough effect in the repeat runs; inconclusive = weak or mixed curves; inactive = flat fitted curve, though single readings scatter.
Potency is the fitted concentration of half-maximal effect.

This test in a line: qHTS assay to identify small molecule HDAC inhibitors (AID 1259364). For activity change, negative = inhibition: top concentration of the series differs between compounds. Note: nearly all actives have a fitted effect of over 45% in size. The conditions noted are these: HCT-116 HDAC-Glo I/II luminescence, 2 h; series mostly up to 92.4 µM. From the text:
U.S. Tox21 Program National Center for Advancing Translational Sciences [NCATS] NIH Chemical Genomics Center [NCGC] U.S. Environmental Protection Agency [EPA] National Institutes of Environmental Health Sciences [NIEHS] National Toxicology Program [NTP] U.S. Food and Drug Administration [FDA] Tox21 Assay Overview: Histone deacetylases (HDACs) are a group of epigenetic enzymes that regulate gene expression by histone deacetylation. HDACs are capable of introducing epigenetic modifications and such aberrations contribute to the onset and progression of several human diseases, thus making HDACs a popular therapeutic target. For identifying endogenous class I/II HDAC inhibitors a homogenous, luminogenic HDAC I/II cell based assay was used to measure the relative activity of class I and II HDACs from cells. Wild type HCT-116 cells were used to screen Tox21 libraries for identifying class I/II HDAC inhibitors.
Tox21 Assay Protocol Summary: HCT-116 cells were dispensed at 1,500 per well in 5uL of culture medium into white solid bottom 1536-well plates (Greiner Bio-One, Monroe, NC) using a Multidrop Combi (Thermo Scientific, Waltham, MA) dispenser. The assay plates were incubated at 37 C and 5% CO2 for an overnight, and then 23nL of compounds dissolved in DMSO and positive control were transferred using a Pintool station (Wako, San Diego, CA). The assay plates were incubated at 37C and 5% CO2 for 2hr. After compound treatment, 4uL of HDAC-Glo reagent (Promega Corporation, Madison, WI) was added to each well of the assay plates using Flying Reagent Dispenser (FRD, Aurora Discovery, San Diego, CA) and incubated the assay plates at room temperature for 30min. The luminescence signal was quantified using a ViewLux plate reader (Perkin Elmer, Shelton, CT).
A general note: qHTS replaces the single test concentration by a dilution series.
On to `C=C1C[C@@H]2[C@H](CC[C@]3(C)C(=O)CC[C@@H]23)[C@@]2(C)C=CC(=O)C=C12`, for which the Potency entry is “inactive”. Same read-out and setting: for `CC(C)C(C)(N)C#N` (stereo not given) the value was “inactive”; for `c1cncc([C@@H]2CCCCN2)c1`, “inactive”; for `CCC(CC)(CNC(=O)CCCO)c1cccc(OC)c1`, “inactive”.

`CCOC1Oc2ccc(OS(C)(=O)=O)cc2C1(C)C` (stereo not given): the Potency result was “inactive”. Still for that read-out and setting: for `ClCOCCl` the value was “inactive”. On the same count and under the same terms, for `CCCC(C)C1(CC)C(=O)N=C(S)NC1=O` (stereo not given) the value was “inactive”. As to `NNC(N)=O`, the Potency result is “inactive”. Consider `CCCOC(=O)Cc1ccc(OCC(=O)N(CC)CC)c(OC)c1`, for which the Potency entry is “inactive”. Same read-out and setting: for `CCCC[N+](=O)[O-]` the value was “inactive”; for `O=C(O)C(F)(F)C(F)(F)C(F)(F)C(F)(F)C(F)(F)C(F)(F)F`, “inactive”; for `COC(=O)c1ccccc1CS(=O)(=O)NC(=O)Nc1nc(OC)cc(OC)n1`, “inactive”. Still for that read-out and setting: for `CN(C)C1CCCCC1` the value was “inactive”; for `CCc1ccc(C2CCNCC2)cc1`, “inactive”; for `CC[C@@H](CO)NC(=O)[C@@H]1C=C2c3cccc4c3c(cn4C)C[C@H]2N(C)C1`, “inactive”. Regarding `CCC1(CC)C(=O)C=CNC1=O`, the Potency entry was “inactive”. In the case of `C=C(C)[C@H]1CN[C@H](C(=O)O)[C@H]1CC(=O)O`, the Potency result was “inactive”.

Take `Clc1nc(Cl)nc(Nc2ccccc2Cl)n1`: the Potency entry is “inactive”. In the case of `O=C(Cl)c1ccccc1`, the Potency result was “inactive”.

As for `CC1NCCOC1c1ccccc1` (stereo not given), the Potency result was “inactive”.

Take `CC(C)(C)C(=O)C(Cl)Cl`: the Potency entry was “inactive”.

As to `CS(=O)(=O)c1ccc(C(=O)C2C(=O)CCCC2=O)c(Cl)c1COCC(F)(F)F`, the Potency entry was “inactive”. `CCOC(=O)Nc1cccc(OC(=O)Nc2ccccc2)c1`: the Potency is 3.86 µM (active). The same measure, in the same setting: for `CCN[C@@H](C)Cc1cccc(C(F)(F)F)c1` the value was “inactive”; for `C=CCc1cc(OC)c2c(c1)OCO2`, “inactive”; for `CN1COCN(Cc2cnc(Cl)s2)/C1=N\[N+](=O)[O-]`, “inactive”. Turning to `CCC(C)(C#N)N=NC(C)(C#N)CC` (stereo not given), the Potency entry is “inactive”.

In the case of `CC(C)c1ccc(O)cc1`, the Potency result was “inactive”.

As to `Brc1c(Br)c(Br)c(Br)c(Br)c1Br`, the activity change, negative = inhibition is 4.51% [at 8.39 µM]. On to `COc1ccc(C=O)cc1O`, for which the Potency entry was “inactive”. Same read-out and setting: for `N#CN=C1SCCN1Cc1ccc(Cl)nc1` the value was “inactive”; for `C=CC(=O)OCCN(C)C`, “inactive”; for `O=C(O)C(Cl)Br` (stereo not given), “inactive”.

As to `CCC1(c2ccccc2)CCC(=O)NC1=O` (stereo not given), the Potency result is “inactive”.

Turning to `Clc1cc2c(cc1Cl)Oc1cc(Cl)c(Cl)cc1O2`, the activity change, negative = inhibition is 0.908% [at 0.349 µM]. Regarding `O=C(NC(=O)c1c(F)cccc1F)Nc1cc(Cl)c(F)c(Cl)c1F`, the Potency result is “inactive”. Still for that read-out and setting: for `ClC(Cl)(Cl)Cl` the value was “inactive”. The same measure, in the same setting: for `CN(C)C(=O)Oc1cc(OC(=O)N(C)C)cc(C(O)CNC(C)(C)C)c1` (stereo not given) the value was “inactive”; for `CCSC(=O)Cl`, “inactive”. Still for that read-out and setting: for `CCOC(=O)NC(C)(C)Cc1ccc(Cl)cc1` the value was “inactive”.
